Laboratory results reported in PubChem BioAssay AID1347070 (National Center for Advancing Translational Sciences (NCATS), 2019).
About 20 (0.02%) of roughly 94,000 compounds were called active. About 1% were inconclusive and are not listed. The call rests on the fitted dose curve; in most records, active means well fitted activation curve with a large enough effect; inconclusive means small, poorly fitted or top-dose-only effect; inactive means flat fitted curve, though single readings scatter. Not all results are given here.

Experiment: qHTS of alpha-syn Inhibitors: NCGC Sytravon Library Screen
Details: S. cerevisiae alpha-synuclein toxicity rescue, BacTiter-Glo growth, 24 h; series mostly up to 46.1 µM
Source text: The goal of this project is to identify new chemical probes capable of reversing the toxicity associated with the Parkinson disease-related protein, alpha-synuclein. Compounds will be selected on their ability to restore growth in yeast cells expressing toxic levels of alpha-synuclein. These compounds will provide a complementary approach to deciphering the tangled mechanisms of toxicity and protection that we have uncovered through genome-wide genetic screens and are beginning to uncover in a large-scale proteomics analysis with mass spectroscopy. To this end, a miniaturized assay was developed to be screened against the Molecular Libraries Small Molecule Repository (MLSMR) to discover alpha-synuclein inhibitors. […] The phenotype of interest will be that of an Activator and this screen is run against the NCGC Sytravon Library collection. NIH Chemical Genomics Center [NCGC] NIH Molecular Libraries Probe Centers Network [MLPCN] MLPCN Grant: NS060957 Assay Submitter (PI): Susan Lindquist, Whitehead Institute/MIT
Dispense 2.5 microL yeast galactose medium per 1536-well plate, pin compound, dispense 2.5 microL alpha-synuclein expressing yeast in galactose medium at OD600=0.02 (pregrown in raffinose medium to mid-log phase) per well, incubate for 24 hr at 30 deg C, and cell growth will be measured using 5 microL of Bactiter/Glo reagent to entire plate and read using Luminescence Protocol in ViewLux.

Structure (SMILES)	outcome
C[C@H]1CN(c2ccc(Br)cc2)C(=O)[C@@H]1CC(=O)Nc1ccc(Br)cc1	inactive
COC(=O)CNC(=O)c1cc(-c2ccncc2)nc2ccccc12	inactive
O=C(NC1CCCC1)c1cc(-c2ccccc2)on1	inactive
CCOc1ccc(C(CC(=O)O)n2cnnn2)cc1OC (centres undefined)	inactive
COCCN(Cc1nc(-c2ccc(C(F)(F)F)cc2)no1)C(C)C	inactive
CC(Nc1nc(C(F)(F)F)nc2ccccc12)c1cccs1 (centres undefined)	inactive
CCc1noc(C)c1C(=O)OCC(=O)c1ccc(NC(=O)CC(C)C)cc1	inactive
CCc1nc2c(=O)[nH]cnc2o1	inactive
CN(Cc1ccc(F)cc1Cl)S(=O)(=O)c1cccs1	inactive
O=C(OCC(=O)N1CCCCCC1)c1cccc(Cl)c1Cl	inactive
O=C(CN1CCCCC1)NC(=O)Nc1ccccc1F	inactive
Cc1ccc(O)c(NC(=O)c2cc(-c3ccco3)on2)c1	inactive
CCOC(=O)Cc1cc(=O)[nH]c(/N=C(\N)Nc2ccc(OC)cc2)n1	inactive
COc1ccccc1N(C)C(=O)c1cc(S(=O)(=O)N2CCc3ccccc32)cn1C	inactive
COc1ccc(-c2ccc3[nH]c4c(c3c2)CCN2C[C@H]3[C@H](C)ON(C)[C@H]3C[C@@H]42)cc1	inactive
CC(=O)Nc1ccccc1NC(=O)c1cc(C)cc(C)c1	inactive
O=C(COC(=O)Cc1ccc(Cl)cc1Cl)NCc1ccco1	inactive

Structure (SMILES)	outcome
Cc1cc(=O)c2ccc(NC(=O)c3ccccc3)cc2[nH]1	inactive
Cc1cc2c3ccccc3[nH]c(=O)n2n1	inactive
COc1cccc(COC(=O)C2CCN(S(=O)(=O)c3cccs3)CC2)c1OC	inactive
CSc1nc(-c2ccco2)nn1C(=O)c1ccccc1Cl	inactive
COc1ccc(C=C2CCC3C(CCCC34OCCO4)C2=O)cc1 (centres undefined)	inactive
Cc1cccc(NC(=O)c2cc([N+](=O)[O-])ccc2N2CCN(C)CC2)c1	inactive
CCN(CCNC(=O)C1=C(C)C(=O)OC12CCC(C)CC2)c1ccccc1 (centres undefined)	inactive
CCCCN1C(=O)C(CC(=O)NC(c2ccccc2)c2ccccc2)CC(C(=O)N2CCOCC2)=C1C (centres undefined)	inactive
COCCn1c(C)cc(C(=O)COC(=O)/C=C/c2cccc(OC)c2)c1C	inactive
C[C@@H]1CN([C@@H](C)CO)C(=O)c2cc(NS(C)(=O)=O)ccc2O[C@@H](C)CCCCO[C@H]1CN(C)C(=O)Nc1ccc2c(c1)OCO2	inactive
COc1ccc(C(=O)COC(=O)CNC(=O)c2cccs2)cc1Br	inactive
Cc1ccccc1NS(=O)(=O)CCCCC(Cl)(Cl)Cl	inactive
CC1CCN(C(=O)CCNC(=O)c2ccccc2)CC1	inactive
CC(C)CN(C(=O)COC(=O)c1ccc2ccccc2c1)c1c(N)n(Cc2ccccc2)c(=O)[nH]c1=O	inactive
COc1ccc(/C=C(\NC(=O)c2ccccc2)C(=O)NCCN2CCOCC2)cc1OC	inactive
Cc1ccc(SCCC(=O)Nc2cc(C)on2)cc1	inactive
Cc1onc(-c2ccccc2Cl)c1C(=O)OCc1nnc(-c2ccccc2)o1	inactive
